# Paper PMC5540273 (PLoS ONE, 2017)
# Tested on: CDK5
# Conditions: concentration: 1 μM, replicates: in singlicate; n = 1
# 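Also: KINOMEscan kinase panel screen.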
row,SMILES,%Inh [%]
1,Cc1ccc(NC(=O)c2cccc(N3CCCCC3)c2)cc1-c1ccc(C(=O)NCC2CC2)cc1 [GSK1917008],2
2,Cl.O=C(Nc1ccc(Oc2ccc3[nH]c(NC(=O)c4ccco4)nc3c2)cc1)Nc1cc(C(F)(F)F)ccc1F [GW683134],0
3,Cn1cc(-c2ccc3c(c2)CCN3C(=O)Cc2cc(F)cc(C(F)(F)F)c2)c2c(N)ncnc21 [GSK2635225],0
4,COc1cc(Nc2nccc(N3CCC(NS(=O)(=O)c4ccc(NC(C)=O)cc4)CC3)n2)cc(OC)c1OC [GSK1379825],0
5,O=C1NC(=O)C(c2ccccc2Cl)=C1Nc1cccc(Cl)c1 [SB-342409],0
6,Cc1cc(-c2ccnc(Nc3cccc(C#N)c3)n2)cc(C)c1O [GSK1440913],18
7,CC(C)NCC(Cc1ccccc1)NC(=O)c1cc(Br)c(-c2ccnc3[nH]ccc23)s1.Cl.Cl (stereo not drawn) [GSK1383281],0
8,Nc1ncc(-c2ccc3nccc(-c4ccncc4)c3c2)cc1S(=O)(=O)N1CCCCC1 [GSK1693850],0
9,COc1cc(Nc2ccnc3cc(-c4ccncc4)ccc23)cc(OC)c1OC.Cl [GW494610],0
10,COC(=O)Nc1nc2ccc(Oc3ccc(NC(=O)Nc4cc(C(F)(F)F)ccc4F)cc3)cc2[nH]1.Cl [GW654607],17
11,c1ccc(Oc2ccc(Nc3ccnc4cc(-c5ccc(CN6CCCCC6)o5)ccc34)cc2)nc1 [GW567143],0
12,COc1cccc(CC(=O)N2CCc3cc(-c4cn(C)c5ncnc(N)c45)ccc32)c1 [GSK2608899],6
